Compound activity: PubChem, National Center for Advancing Translational Sciences (NCATS)
Only some compounds are listed: those with a hit (about 0.33% of all), similar ones and a draw of the others.
IL2 activator = activates IL-2 in a cell-based reporter assay; IL-2 activation reporter assay, cell-based qHTS; stimulated with anti-CD3/CD4/CD28 beads; in transgenic mouse T cells; activation, % (series mostly up to about 46 µM); 360,000 compounds, 0.065% hits; AID 652025; in the data active = activation above about 50%; inconclusive = mostly about 30% to 49%
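Using fluorescent plate cytometry, EGFP and DsRed are detected in transgenic mouse T cells stimulated 18 h at 37 degrees C with antibody-coated beads after 60 min compound pretreatment.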
PKM2 activator = increases activity of human pyruvate kinase M2; P14618; purified PKM2, Kinase-Glo ATP luminescence, activation; response scale: 0% is enzyme alone, no compound; Potency, µM (top dose mostly 57.5 µM), most hits filed as activators; 260,000 compounds, 0.34% hits; AID 1631; note: nearly all actives have a fitted effect of over 55% in size
Target sequence (P14618 whole entry, looked up): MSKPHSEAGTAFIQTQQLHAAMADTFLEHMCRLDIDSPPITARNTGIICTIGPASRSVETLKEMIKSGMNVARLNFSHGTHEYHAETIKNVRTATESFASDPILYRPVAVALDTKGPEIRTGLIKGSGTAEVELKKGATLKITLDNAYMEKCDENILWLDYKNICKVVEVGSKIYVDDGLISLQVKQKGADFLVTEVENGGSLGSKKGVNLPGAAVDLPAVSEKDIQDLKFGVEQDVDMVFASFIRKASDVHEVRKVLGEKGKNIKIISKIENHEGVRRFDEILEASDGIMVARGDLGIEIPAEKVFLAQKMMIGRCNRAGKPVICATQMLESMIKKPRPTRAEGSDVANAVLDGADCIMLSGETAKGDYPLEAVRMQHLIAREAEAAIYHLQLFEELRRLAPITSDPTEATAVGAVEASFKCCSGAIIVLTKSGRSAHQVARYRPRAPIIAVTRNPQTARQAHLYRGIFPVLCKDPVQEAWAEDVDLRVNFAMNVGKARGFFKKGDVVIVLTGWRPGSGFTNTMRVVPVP
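Kinase-Glo luminescence reports ATP generated from ADP (0.1 mM) and PEP (0.5 mM) by purified hPK-M2 after 1 h at room temperature, pH 7.2 imidazole buffer; intermediate enzyme activity allows detecting inhibitors and activators.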
S-ASM inh = human S-ASM enzyme inhibition | P17405 | placental ASM, HMU-PC fluorogenic substrate, 60 min | Potency, µM (highest dose often 57.5 µM), actives largely listed as inhibitors | 340,000 compounds, 0.006% hits | AID 504937
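Fluorogenic HMU-PC substrate (9 uM final) is turned over by placental ASM in 60 min at 37 C after a 10 min compound preincubation. Reaction ended by alkaline stop (pH 10), with fluorescence read at 386/447 nm.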
A number is an active result; – = inactive; ? = inconclusive; · = no result shown; [ ] = another dose, or the depositor's remark. Unless noted, calls come from the whole dose curve; as a rule, active = well fitted curve in the direction sought with a large enough effect; inconclusive = small, poorly fitted or top-dose-only effect, or another doubt; inactive = no such curve, though single readings can be large; an effect the other way counts as inactive or inconclusive.

SMILES	IL2 activator	PKM2 activator	S-ASM inh
CCOC(=O)Cc1csc(NC(=O)c2ccc(C)cc2)n1	–	–	–
O=S(=O)(c1ccccc1F)N1CCN(Cc2nc3ccccc3[nH]2)CC1	–	–	–
Cc1cccc(C)c1OCC(=O)N/N=C/C=C/c1ccco1	–	–	–
O=c1c2cnn(-c3ccccc3)c2ncn1Cc1ccccc1F	–	–	–
Cc1ccc(NS(=O)(=O)c2ccc3c(c2)n(C)c(=O)n3C)cc1C	–	1.58µM	–
O=C(c1ccc(Br)cc1)N1CCN(Cc2ccccc2)CC1	–	–	–
CC(=O)Nc1sc(N/N=C/c2ccccc2)nc1-c1ccc(C)cc1	–	?	–
Nc1nc(-c2ccccc2)c(-c2ccc([N+](=O)[O-])cc2)s1	–	20µM	–
COc1ccccc1S(=O)(=O)N1CCN(S(=O)(=O)c2ccccc2C#N)CC1	–	2µM	–
O=[N+]([O-])c1cc(Cl)ccc1NCCc1ccccn1	–	?	–[11.5 µM]
Cc1c(Cl)cccc1Nc1nc(N)nc(CSC(=S)N2CCOCC2)n1	–	–	–
O=C(Cn1ncc2c3ccccc3n(Cc3ccccc3F)c2c1=O)NCC1CCCO1 (centres undefined)	–	·	–
O=c1cc(CNCCCO)c2ccccc2[nH]1	–	–	–
N#C/C(=C\Nc1ccc(Cl)cn1)S(=O)(=O)c1ccccn1	–	10µM	–
COc1cccc(NC(=O)CSc2nc3n[nH]c(C)c3c(=N)n2-c2cccc(OC)c2)c1	–	25µM	?
Cn1c2ccccc2c2cnn(CC(=O)Nc3cccc(F)c3)c(=O)c21	–	–	–
O=C(Cn1ncc2c3ccccc3n(Cc3ccccc3F)c2c1=O)N1CCN(c2ccccn2)CC1	–	–	–
Cn1c(=O)c2cc(S(=O)(=O)Nc3cccc(F)c3)ccc2n(C)c1=O	–	5.01µM	–
COc1ccccc1NS(=O)(=O)c1cc2c(cc1C)NC(=O)CO2	–	7.08µM	–
O=C(CCCCCBr)N1CCC(CC2CC(c3cccc(Br)c3)=NO2)(C(=O)NCC2CCCCC2)CC1 (centres undefined)	–	–	–
CCCN1C(=O)/C(=C/c2ccc(C)o2)NC1=S	·	25µM	·
Cc1cc(C2=CC(C)(c3cc(C)oc3C)Nc3nc(C(F)(F)F)nn32)c(C)o1 (centres undefined)	·	22µM	·
Cn1c(CSCc2ccccc2Cl)n[nH]c1=S	–	–	–
CCCc1nc(NCc2ccccn2)c2nnn(Cc3ccccc3F)c2n1	–	–	–
Cc1cc(SCc2ccccc2F)nc(=O)[nH]1	–	15.8µM	–
SMILES	IL2 activator	PKM2 activator	S-ASM inh
O=C(COC(=O)c1ccc(S(=O)(=O)N2CCCC2)cc1)NCCc1ccc(F)cc1	–	·	–
Cc1ccc(NS(=O)(=O)c2ccc3c(c2)oc(=O)n3C)cc1C	–	·	–
CC(=O)Nc1cccc(NC(=O)CSc2ccc(-c3cccnc3)nn2)c1	–	32µM	–
N#C/C(=C\Nc1ccc(Cl)cn1)S(=O)(=O)c1ccccc1	–	16µM	–
CCOc1cc(/C=C2/C(=O)ON=C2C)ccc1OCc1ccccc1F	–	16µM	–
O=c1[nH]c(CN2CCN(c3ccccc3)CC2)nc2scc(-c3ccccc3)c12	–	–	–
O=C(NCc1ccco1)/C(=C\c1cccs1)NC(=O)c1ccsc1	–	–	–
O=[N+]([O-])c1cc(S(=O)(=O)N2CCCC2)ccc1NCCc1ccccc1	–	3.2µM	–
N#C/C(=C\c1ccc(N2CCOCC2)o1)c1ccccc1	–	?	–
N=c1c(S(=O)(=O)c2ccc(Cl)cc2)cc2c(=O)n3ccccc3nc2n1CCc1ccccc1	·	–	·
O=C(COc1ccc(Cl)cc1)Nc1ccc(NC(=O)c2ccco2)cc1	–	·	–
CC1(C)NC(=O)N(CC(O)COC2CCCCC2)C1=O (centres undefined)	–	–	–
Cc1ccc(C2CC(c3ccc(NS(C)(=O)=O)cc3)=NN2C(=O)c2ccco2)cc1 (centres undefined)	–	?	–
COC(=O)C1(C)CCc2cc(OC)ccc2C1=O (centres undefined)	–	–	–
O=C(CSc1nnc(-c2ccccn2)n1Cc1ccco1)c1ccccc1	–	–	–
COc1cc(S(=O)(=O)Nc2ccc(C)cc2)ccc1N=Cc1c(C)[nH]n(-c2ccc(C)cc2)c1=O	–	–	–
CCc1ccc(/C=C2/SC(=S)N(CCC(=O)Nc3cccnc3)C2=O)cc1	53.6	–	–
Cc1ccc(-n2nnnc2SCn2nnc3ccccc3c2=O)cc1	–	–	–
COc1ccc(C)cc1Nc1n[n+](-c2ccccc2)c(-c2ccc(NC(C)=O)cc2)s1	–	–	–
Nc1nc(-c2ccccc2)cn1N	–	28.2µM	–
O=C(CSc1ncnc2c1nnn2Cc1ccccc1F)N1CCN(c2ccccc2)CC1	–	–	–
Cc1ccc2oc(C(=O)N(C)Cc3ccon3)c(C)c2c1	–	·	–
O=C(CSc1nc(-c2ccccc2)cc(C(F)(F)F)n1)c1cccc([N+](=O)[O-])c1	–	–	–
C/C(=N\Nc1ccc(Cl)cc1)c1c(O)cc(C)oc1=O	–	–	–
CC(=O)C1=C(C)NC(SCC(N)=O)=C(C#N)C1c1ccco1 (centres undefined)	–	–	–
SMILES	IL2 activator	PKM2 activator	S-ASM inh
Cc1ccc(OCC(=O)N2N=C(c3cccnc3)CC2(O)C(F)(F)F)cc1C (centres undefined)	–	–	–
O=C(COC(=O)c1cnccn1)c1ccc([N+](=O)[O-])cc1	–	–	–
COCCNS(=O)(=O)c1ccc2c(c1)C(=NO)c1cc(S(=O)(=O)NCCOC)ccc1-2	–	10µM	–
C[C@@H]1CN[C@@H](CCO)/C1=C\c1ccccc1	–	·	–
CCN(CC)c1ccc(NC2CC(=O)N(CCc3ccc(OC)cc3)C2=O)cc1 (centres undefined)	125.2	–	–
Cn1cc(CNCc2cnc3ccccn23)c(-c2ccc(Oc3ccccc3)cc2)n1	–	–	–
Cc1ccc(-c2cc(C(=O)N3CCN(c4ccc(F)cc4)CC3)c3ccccc3n2)o1	–	?	–
CN1CCc2nc(SCC(=O)Nc3cccc(F)c3)c(C#N)c(-c3cccs3)c2C1	–	18µM	–
CC1(C)C(=O)NC(=O)N1Cc1ccccc1	–	·	–
Cc1ccc(-c2cc(C(=O)N3CCN(c4ncccn4)CC3)c3cc(Br)ccc3n2)o1	–	8.9µM	–
Cc1ccc(C2=CC(C)(c3ccc(C)cc3)Nc3nc(C(F)(F)F)nn32)cc1 (centres undefined)	–	–	–
O=C(COC(=O)c1ccc2ncsc2c1)NCc1cccc(Cl)c1	–	·	–
CCN1C(=O)C(NC(C)=O)c2cc(Br)ccc21 (centres undefined)	–	–	–
COC(=O)CSc1nc2cc(C)ccc2cc1C#N	103.3	–	–
Cn1c(=O)n(C)c2cc(S(=O)(=O)Nc3ccccc3O)ccc21	–	?	–
Fc1ccc(CSc2ncnc3ccccc23)cc1	–	25.1µM	–
O=C(COc1ccc2ccc(=O)oc2c1)NC1CCCCC1	–	·	–
COc1ccc(S(=O)(=O)N2CCc3ccccc3C2)cc1OC	–	–	–
C=CCN1C(=O)/C(=C2/Sc3ccc(OC)cc3N2C)SC1=Nc1ccc(OC)cc1	·	–	·
O=S(=O)(Nc1ccc(-c2cn3ccsc3n2)cc1)c1ccc2c(c1)OCCO2	–	–	–
O=c1c2ccccc2nnn1CSc1nnnn1-c1ccc(O)cc1	–	14µM	–
CC(=O)c1ccc(NC(=O)Cn2cnc(S(=O)(=O)N3CCc4ccccc43)c2)cc1	–	·	–
